Common to all, as to assay: NCI-60 one-dose screen, 48 h (100 = growth as untreated, 0 = no growth, -100 = all killed)
Details in all cases: 10 µM unless noted

Assay [1] deals with SK-MEL-2 melanoma.
Assay [2] relates to EKVX NSCLC.
For assay [3], the system named is SN12C renal.
In assay [4] the test system is TK-10 renal.
Assay [5] relates to ACHN renal.
Assay [6] relates to CAKI-1 renal.
The test system of assay [7] is CCRF-CEM leukemia.
The subject of assay [8] is MOLT-4 leukemia.
Assay [9] has as its system RPMI-8226 leukemia.
The test system of assay [10] is OVCAR-8 ovarian.
Assay [11] has as its system OVCAR-5 ovarian.
The test system of assay [12] is OVCAR-4 ovarian.
Assay [13] concerns SK-OV-3 ovarian.
For assay [14], the system named is IGROV1 ovarian.
Assay [15] has as its system OVCAR-3 ovarian.
The test system of assay [16] is NCI/ADR-RES ovarian.
Assay [17] has as its system A498 renal.
Assay [18] concerns HS 578T breast.
The test system of assay [19] is UO-31 renal.
Assay [20] relates to SR leukemia.

This is part of a sample that, as a whole, favours compounds with a hit. Of some 83,000 tested, about 20% had one in any assay.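 The endpoint reported here, percent growth, reads 100 for growth as untreated, 0 for no net growth and -100 for all cells dead.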 Values without a mark were called inactive. Calls of active or inactive are those of the source. How the source made its calls: active means growth percent below 10; inactive means the rest.

Consider `Cn1ncc2c(Nc3ccc(Br)cc3)nc(Nc3ccc(Br)cc3)nc21`, for which the growth in assay [1] is 47.6%; in assay [2], 41%; in [3], 47.1%; in assay [4], 73.1%; in assay [5] it was 40.1%; in assay [6] it was 37.7%. Moreover, the growth in [7] was 27.8%; in assay [8], 26.7%; in [9], 23.2%; in assay [10] it was 59.6%; in assay [11] it was 56.9%; in assay [12], 51.9%. Moreover, the growth was 78.1% in [13], 48.9% in assay [14], 68.2% in assay [15] and 21.5% in assay [16].
Turning to `Cc1cc(N(CCCNc2ccnc3cc(Cl)ccc23)Cc2ccccn2)nc(N2CCCC2)n1`, the growth is 99.8% in assay [1]; 76.3% in assay [2]; 64.4% in assay [3]; 136% in assay [4]; 93.5% in [5]; 76.5% in assay [6]. Besides, the growth in assay [17] is 95.1%; in assay [7] it was 53.9%; in assay [9] it was 48.9%; in [10] it was 73.4%; in [11], 87.6%; in [12], 63.1%. Further, the growth is 102% in assay [13]; 87.5% in assay [14]; 88% in [15]; 88.9% in [18]; 76.7% in [16].
With `CCCCCCNCc1cc(C(C)(C)C)cc(CNCCCCCC)c1O`, the growth in [1] was -7.07% (active); in [2], -47.9% (active); in assay [19], -80.7% (active); in assay [4], -80.4% (active); in assay [5], -84.2% (active); in assay [6], 16.7%. The growth in assay [17] is -7.12% (active); in [7] it was -10.4% (active); in [8] it was -14.8% (active); in assay [20], -52% (active); in assay [9] it was -29.8% (active); in [10] it was -80.2% (active). Moreover, the growth was -69.9% (active) in assay [11]; -94.8% (active) in assay [12]; -90.5% (active) in [13]; -77.5% (active) in assay [14]; -86.6% (active) in [15]; -22.1% (active) in assay [18]. In addition, the growth in [16] was -87.6% (active).
As to `Cc1cc2c(F)c(Oc3ncnc(Nc4ccc(N5C[C@@H](C)N[C@@H](C)C5)cc4)c3C#N)cc(F)c2[nH]1`, the growth in assay [1] is 96.9%; in assay [2], 78.7%; in [19], 70%; in assay [4], 70.9%; in [5], -12.2% (active); in assay [6], 40.3%. Also, the growth in assay [17] was 15.6%; in assay [7] it was 7.66% (active); in [8], -15.9% (active); in assay [20] it was -26.4% (active); in assay [9], 2.98% (active); in [10], 25.6%. For the same compound, the growth is 103% in assay [11]; 16.2% in [12]; 92.8% in [13]; 73% in assay [14]; -29.6% (active) in [15]; 64% in assay [18]. The growth in [16] was 50.6%.
Regarding `CC(=O)C(C(C)=O)c1nc2sc3cc(Cl)ccc3n2c(=N)c1C#N`, the growth in assay [1] was 86.8%; in assay [2] it was 70.7%; in assay [19] it was 58.4%; in assay [4] it was 117%; in assay [5] it was 84%; in assay [6] it was 85.7%. The growth in assay [17] was 84.5%; in assay [7], 91.9%; in assay [8] it was 67%; in assay [20], 33.6%; in [9], 60.8%; in [10] it was 90.5%. In addition, the growth is 94.8% in assay [11]; 71.9% in assay [12]; 93.8% in assay [13]; 70.4% in [14]; 86.1% in assay [15]; 48.5% in assay [18]. Besides, the growth in assay [16] is 88.3%.
In the case of `Nc1c(-c2nc3ccccc3c(=O)[nH]2)nnn1-c1ccc(Cl)cc1`, the growth is 96.3% in [1]; 103% in assay [2]; 48% in [19]; 72.6% in assay [4]; 87% in assay [5]; 70.2% in [6]. For the same compound, the growth is 57.4% in assay [17]; 90.2% in assay [7]; 87.7% in assay [8]; 56.2% in assay [20]; 90.6% in assay [9]; 56.1% in assay [10]. The growth in [11] was 97.8%; in assay [12] it was -4.08% (active); in assay [13] it was 68.5%; in [14], 83%; in [15], 89.2%; in [16] it was 56.4%.
Consider `COc1ccc(Cn2cnc3cc(C(=O)Nc4cccc5ccccc45)ccc32)c(OC)c1`, for which the growth in assay [1] was 44.4% [30 µM]; in [2], 37.9% [30 µM]; in [3], 7.29% [30 µM] (active); in [4], 76.8% [30 µM]; in assay [5], 23.8% [30 µM]; in [6], 18% [30 µM]. In addition, the growth was -13.9% [30 µM] (active) in [17]; 14.7% [30 µM] in assay [10]; 16.3% [30 µM] in [11]; 44.4% [30 µM] in [12]; 31% [30 µM] in [13]; 14.7% [30 µM] in assay [14]. Besides, the growth in assay [15] is -17.8% [30 µM] (active); in assay [18] it was 29.8% [30 µM]; in [16], 3.4% [30 µM] (active).
For the compound `O=C1CC(c2ccc3c(c2)OCO3)Nc2cc3c(cc21)OCO3` (stereo not given), the growth is 11.7% in assay [1]; 36.2% in assay [2]; 22.7% in [3]; 34.6% in assay [4]; 45.8% in assay [5]; 43.4% in assay [6]. In addition, the growth in assay [17] was -17.4% (active); in assay [7], 9.73% (active); in assay [8] it was 26%; in assay [20], 7.67% (active); in [9], 16.5%; in assay [10] it was 12.7%. Further, the growth was 44.7% in [11]; 49.9% in [12]; 50.4% in assay [14]; -5.26% (active) in [15]; 13.5% in [16].
